Here are results for 39 molecules from PubChem BioAssay (NCATS).

Results filed as inconclusive are left out. The source made the active and inactive calls. The call rests on the fitted dose curve; in most records, active means well fitted cell-killing curve with a large enough effect; inconclusive means small, poorly fitted or top-dose-only effect, or effect the other way; inactive means no such curve, though single readings can be large or run the other way.

The nature of assay [1]: Quantitative High-Throughput drug screen in 47 multiple myeloma cell lines against the NCATS MIPE library collection: KMS11_JCRBsus cell viability assay (AID 1919873). Further: nearly all actives have a fitted effect of over 50% in size. The gist of the method: (§1)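 Cells were exposed to library compounds for 48 hours, after which ATP was measured by CellTiter-Glo. Signal was taken as median relative luminescence units.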
Assay [2] can be described thus: Quantitative High-Throughput drug screen in 47 multiple myeloma cell lines against the NCATS MIPE library collection: KMS28BM_JCRB cell viability assay (AID 1919874). Further: nearly all actives have a fitted effect of over 35% in size. The gist of the method:
as §1
Potency means the concentration at half of the fitted maximal effect.

As to `CC(C)C[C@H](NC(=O)c1cc2ccccc2s1)C(=O)N1CCN(C(=O)[C@H](CO)NS(=O)(=O)c2ccc(Cl)cc2Cl)CC1`, the Potency in assay [1] and in assay [2] was 20.9 µM (active) in each case. As to `OC[C@H]1O[C@@H](O[C@H]2[C@@H](O)[C@@](O)(CO)O[C@@H]2CO)[C@H](O)[C@@H](O)[C@@H]1O`, the Potency result in assay [1] was “inactive”. With `O=C(NCCCCN1CCOCC1)c1cc2ccccc2o1`, the Potency result in assay [1] and in assay [2] was “inactive” in each case.

With `NC(=O)c1ncn([C@@H]2O[C@H](CO)[C@@H](O)[C@@H]2O)n1`, the Potency entry in assay [1] was “inactive”.

As to `CN[C@@H]1[C@@H](O)[C@@H](O[C@@H]2[C@@H](O)[C@H](O[C@H]3O[C@H](CN)[C@@H](O)[C@H](O)[C@@H]3O)[C@@H](N)C[C@@H]2NC(=O)[C@@H](O)CN)OC[C@]1(C)O`, the Potency in assay [1] was 7.43 µM (active). For `CCNC(=O)[C@H]1O[C@@H](n2cnc3c(N)nc(NCCc4ccc(CCC(=O)O)cc4)nc32)[C@H](O)[C@H]1O`, the Potency entry in assay [1] is “inactive”. Turning to `COc1ccc(-c2cc3nccn3c(Nc3ncccc3C(N)=O)n2)cc1OC`, the figures for the Potency in assay [1] and in assay [2] were 4.69 µM (active) and 6.62 µM (active), respectively. On to `O=C(Nc1cccc2c(=O)cc(-c3nn[nH]n3)oc12)c1ccc(OCCCCc2ccccc2)cc1`, for which the Potency in assay [1] is 23.5 µM (active). The same measure, in the same setting: under `CC(=O)OCC(=O)[C@@]1(O)CC[C@H]2[C@@H]3CCC4=CC(=O)C=C[C@]4(C)[C@@H]3[C@@H](O)C[C@@]21C` stands 0.235 µM (active). For `COc1cc(F)c(C(C)C)cc1-c1ccc(C(F)(F)F)cc1CN1C(=O)O[C@H](c2cc(C(F)(F)F)cc(C(F)(F)F)c2)[C@@H]1C`, the Potency result in assay [1] and in assay [2] was “inactive” throughout.

For the molecule `Cc1nn(Cc2ccccc2Cl)c(C)c1CN(C)CC(O)COc1ccc(Cl)cc1` (stereo not given), the results for the Potency in assay [1] and in assay [2] were 23.5 µM (active) and 33.2 µM (active), respectively.

In the case of `CC(C)CN(C[C@@H](O)[C@H](Cc1ccccc1)NC(=O)O[C@H]1CO[C@H]2OCC[C@H]21)S(=O)(=O)c1ccc(N)cc1`, in assay [1], the Potency was 9.35 µM (active). Turning to `O=C(Nc1cccc(Cl)c1)Nc1ncc(CCNc2ncnc3ccsc23)s1`, in assay [1], the Potency is 11.8 µM (active).

On to `CC1C(=O)OC2C(O)C34C5CC(C(C)(C)C)C36C(OC(=O)C6O)OC4(C(=O)O5)C12O` (stereo not given), for which the Potency result in assay [1] and in assay [2] was “inactive” each time.

Regarding `NCC1CCC(C(=O)O)CC1` (stereo not given), the Potency result in assay [1] and in assay [2] was “inactive” in each case. On to `c1cc(OCCN2CCCCC2)cc(-c2n[nH]c3ccc(-c4ncn[nH]4)cc23)c1`, for which, in assay [1], the Potency is 16.6 µM (active). With `COc1ccc2cc1Oc1ccc(cc1)C[C@H]1c3cc(c(OC)cc3CCN1C)Oc1c(OC)c(OC)cc3c1[C@H](C2)N(C)CC3`, in assay [1], the Potency is 14.8 µM (active).

With `O=c1[nH]c(=O)n([C@H]2C[C@@H](O)[C@@H](CO)O2)cc1I`, the Potency in assay [1] was 2.09 µM (active). For the same molecule, the Potency entry in assay [2] is “inactive”.

Turning to `NCc1c[nH]c(=S)n1[C@H]1CCc2c(F)cc(F)cc2C1`, the Potency in assay [1] and in assay [2] was 20.9 µM (active) throughout. As to `Cc1ccc(C(=O)N(CCCN)[C@@H](c2oc3cc(Cl)ccc3c(=O)c2Cc2ccccc2)C(C)C)cc1`, the Potency result in assay [1] was “inactive”. `CN(CC=CC#CC(C)(C)C)Cc1cccc2ccccc12`: the Potency entry in assay [1] and in assay [2] was “inactive” in each case. Consider `C=CCc1cccc(C=NNC(=O)CN2CCN(Cc3ccccc3)CC2)c1O`, for which the figures for the Potency in assay [1] and in assay [2] were 8.33 µM (active) and 7.43 µM (active), respectively. For `CCNC(=O)Nc1ccc(Oc2ncnc(N)c2C=NOC)cc1Cl`, the Potency in assay [1] was 9.35 µM (active).

For `O=C(Nc1ccccc1)Nc1ccc(-c2ccc(C(=O)[C@H]3CCC[C@H]3C(=O)O)cc2)cc1`, the Potency result in assay [1] and in assay [2] was “inactive” in each case. For `CCCCC[C@H](O)C=C[C@H]1[C@H](O)CC(=O)[C@H]1CCCCCCC(=O)O`, the Potency entry in assay [1] and in assay [2] was “inactive” each time.

As for `O=S(=O)(NCCNCC=Cc1ccc(Br)cc1)c1cccc2cnccc12`, the Potency in assay [1] and in assay [2] was 16.6 µM (active) each time. `CC(=O)N1CCN(c2ccc(OCc3nn(C)c(C)c3-c3cccc4c(CCCOc5cc(C)c(Cl)c(C)c5)c(C(=O)O)n(Cc5cccnc5)c34)cc2)CC1`: the Potency in assay [1] is 20.9 µM (active); in assay [2] it was 9.35 µM (active). Turning to `O=C(c1ccc(C(=O)N2CCC(N3CCCC3)CC2)c(Nc2ccccc2)c1)N1CCC(N2CCCC2)CC1`, the Potency entry in assay [1] is “inactive”. In the case of `C[C@]12C=CC(=O)C=C1CC[C@@H]1[C@@H]2[C@@H](O)C[C@@]2(C)[C@@H]1CC[C@]2(O)C(=O)CO`, the Potency in assay [1] was 0.0935 µM (active). Moreover, the Potency entry in assay [2] was “inactive”. Regarding `C[C@@H]1C[C@H]2[C@@H]3CCC4=CC(=O)C=C[C@]4(C)[C@@]3(F)[C@@H](O)C[C@]2(C)[C@@]1(O)C(=O)CO`, in assay [1], the Potency is 0.0132 µM (active). Moreover, in assay [2], the Potency result is “inactive”. Regarding `O=C(Nc1ccc(OC(F)(F)F)cc1)c1sccc1NCc1ccnc2ccccc12`, the Potency in assay [1] is 7.43 µM (active).

With `Cc1cc(-c2ncc(CC(=O)Nc3ccc(-c4cnccn4)cn3)cc2C)ccn1`, the Potency in assay [1] is 1.87 µM (active). For the same molecule, in assay [2], the Potency result is “inactive”. Regarding `COC(=O)[C@H](c1ccccc1Cl)N1CCc2sccc2C1`, the Potency result in assay [1] and in assay [2] was “inactive” in each case.

Regarding `Nc1ccn([C@@H]2O[C@H](CO)[C@@H](O)[C@H]2O)c(=O)n1`, the Potency result in assay [1] and in assay [2] was “inactive” throughout. Regarding `O=C(O)CCNc1cc(N2CCc3ccccc3CC2)nc(-c2ccccn2)n1`, in assay [1], the Potency result is “inactive”.

Turning to `Fc1ccc(CNc2ncnc3ccc(F)cc23)cc1`, the Potency in assay [1] was 10.5 µM (active).

Regarding `O=C(c1ccc(C=Cc2n[nH]c3ccccc23)cc1)N1CCNCC1`, the Potency in assay [1] is 1.05 µM (active). The same measure, in the same setting: the same measure for `OC(c1cc(C(F)(F)F)nc2c(C(F)(F)F)cccc12)C1CCCCN1` (stereo not given): 11.8 µM (active).

As for `CCOC(=O)[C@H]1O[C@H]1C(=O)N[C@@H](CC(C)C)C(=O)NCCC(C)C`, the Potency result in assay [1] and in assay [2] was “inactive” in each case.
